nsP2pro primary = CHIKV nsP2 protease inhibition, primary qHTS. actives 1.1% (n = 31,000). FRET peptide cleavage, nsP2pro, fluorescence 1 h. AID 1964107. Potency, µM (top dose mostly 24.9 µM), inactives show top-dose activity change, negative = inhibition, most hits filed as inhibitors. Q8JUX6; also: nearly all actives have a fitted effect of over 60% in size
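FRET cleavage of 2.5 uM peptide 2 by 150 nM CHIKV protease domain at pH 8.0 (Tris, Tween 20). Compounds at 7 concentrations (up to 25 uM) preincubated 15 min. Fluorescence read after 1 h at room temperature.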
CHIKV nsP2 cell = secondary cell-based test for CHIKV nsP2 protease inhibitors; cell-based CHIKV nsP2 protease reporter assay; actives 10% (n = 450); shares compounds with nsP2pro primary; AID 1964100; Potency, µM (top dose mostly 51.1 µM), for inactives: at the top dose activity change, negative = inhibition, hits mostly inhibitors; also: nearly all actives have a fitted effect of over 70% in size
NSP2 full ctr = selectivity test for CHIKV nsP2 protease inhibitors: full-length NSP2 | shares compounds with nsP2pro primary | Full-length CHIKV NSP2 protease enzymatic counterscreen | Potency, µM (series often up to 50.7 µM), for inactives: at the highest dose activity change, negative = inhibition, actives largely listed as inhibitors | actives 39% (n = 410); also: nearly all actives have a fitted effect of over 65% in size
Furin counterscr = human furin inhibition, counterscreen for nsP2pro inhibitors | Recombinant human furin enzymatic counterscreen, fluorogenic substrate | Potency, µM (series often up to 50.6 µM), for the others: at the highest dose activity change, negative = inhibition, usual class: inhibitors | AID 1964102 | actives 6% (n = 410) | shares compounds with nsP2pro primary
nsP2 NS23 pep = selectivity test for CHIKV nsP2 protease inhibitors: endogenous NS2/3 peptide; shares compounds with nsP2pro primary; Purified CHIKV nsP2 protease, endogenous NS2/3 peptide cleavage; Potency, µM (doses to about 51 µM), inactives show at the highest dose activity change, negative = inhibition, hits mostly inhibitors; actives 34% (n = 410); AID 1964103; also: nearly all actives have a fitted effect of over 55% in size
Papain cs = selectivity counter-screen for CHIKV nsP2 protease inhibitors: papain | shares compounds with nsP2pro primary | purified papain protease activity, enzymatic inhibition | Potency, µM (series often up to 51 µM), without a hit: top-dose activity change, negative = inhibition, hits mostly inhibitors | actives 5% (n = 410) | AID 1964104
nsP2pro conf qHTS = CHIKV nsP2 protease inhibition, confirmatory qHTS | actives 43% (n = 410) | CHIKV nsP2 protease enzymatic activity, qHTS | shares compounds with nsP2pro primary | Potency, µM (doses to about 25.5 µM), for inactives: top-dose activity change, negative = inhibition, actives largely listed as inhibitors | AID 1964105; also: nearly all actives have a fitted effect of over 75% in size
HCV NS3 4A cs = inhibits HCV NS3/4A protease in an nsP2pro selectivity counterscreen; HCV NS3/4A protease biochemical counterscreen; shares compounds with nsP2pro primary; actives 20% (n = 410); Potency, µM (series often up to 50.9 µM), actives largely listed as inhibitors; AID 1964106; also: nearly all actives have a fitted effect of over 55% in size
* marks the source's active call; other numbers are inactive results; i = inactive; ? = inconclusive; [ ] = dose if it differs, or a comment. This excerpt belongs to a sample that is enriched for hits. Calls follow the shape of the full dose curve. % is scaled to controls: 0 for no effect and ±100 for the full control effect; potency is read from the fitted curve at half-maximal effect.

SMILES	nsP2pro primary	others
CC1CCN(C(=O)C2(c3ccc(NC(=O)C4CC4)cc3)CCCCC2)CC1	2%
O=[S+]([O-])(Nc1ccc(N2CCNCC2)cc1)c1ccc(NCc2cccc(Cl)c2O)cc1	i
COc1ccc(-c2ccc(NC(=O)C3CCCC3)cc2)nn1	i
CCN(CC)CCCNc1sc(S(=O)(=O)c2ccccc2)nc1S(=O)(=O)c1ccc(Cl)cc1	30%
CCC(C)NC(=O)Cn1nc2n(c1=O)CCCCC2 (stereo not drawn)	-12%
O=c1oc2c3c(ccc2c2ccccc12)OCN(Cc1cccc(Cl)c1)C3	-13%
O=C1c2ccccc2NC(c2ccc(-c3cccs3)o2)N1O (stereo not drawn)	5.6µM*	CHIKV nsP2 cell=-30%;NSP2 full ctr=32%;Furin counterscr=-14%;nsP2 NS23 pep=4%;Papain cs=-5%;nsP2pro conf qHTS=34%;HCV NS3 4A cs=i
COc1cc(N)cn[n+]1-c1ccccc1	-6%
CN(CC(=O)O)c1ncnc2ccc(-c3ccc4c(c3)OCO4)cc12	5%
CC(=O)N1CCN(Cc2ccccc2-c2cccnc2)CC1	-7%[39.2 µM]
Cc1nc(CNc2ncnc3ccc(-c4oc(-c5ccccc5)nc4C)cc23)cs1	i
CN(Cc1nc(-c2ccccc2)no1)C(=O)c1cccc(C2CCNC2)c1 (stereo not drawn)	5%
CC(=O)N[C@@H](CCCN=C(N)N)C(=O)N[C@H]1CSSC[C@@H](C(N)=O)NC(=O)[C@H](Cc2c[nH]c3ccccc23)NC(=O)[C@H](CCCN=C(N)N)NC(=O)[C@@H](Cc2ccccc2)NC(=O)[C@H](Cc2cnc[nH]2)NC(=O)[C@@H](C)NC1=O	224%
O[C@@H]1[C@@H](Cn2cc(C3CC3)nn2)C[C@@H](NCc2nccs2)[C@@H]1O	-9%
Cc1cccc(CNc2ccnc(-c3cccc(C(F)(F)F)c3)n2)c1	-18%
O=C(Nc1ccc(-c2nc3ccccc3[nH]2)cc1)c1ccc(Cl)c(Cl)c1	-18%
COc1ccc(S(=O)(=O)N2C[C@@H]3C[C@H](C2)c2c(NC(=O)c4ccccc4)ccc(=O)n2C3)cc1	4%
C=C1C[C@]23C[C@@]1(O)CC[C@H]2[C@@]12C=C[C@H](O)[C@@](C)(C(=O)O1)[C@H]2[C@@H]3C(=O)O	-12%
O=C(c1ccncc1)N1CCCC(CN2CCCC2)CC1 (stereo not drawn)	-7%
Cc1cc(-c2nnc3n2CCCCC3)c(C)n1-c1cccnc1	-5%
O=C(CN1CCN(c2ccc(Cl)cc2)CC1)Nc1ccc(F)cc1F	-23%
O=C1c2ccccc2NC(c2ccc(-c3ccc(C(F)(F)F)cc3)o2)N1O (stereo not drawn)	10µM*	CHIKV nsP2 cell=21µM*;NSP2 full ctr=149%;Furin counterscr=-8%;nsP2 NS23 pep=11%;Papain cs=-14%;nsP2pro conf qHTS=35%;HCV NS3 4A cs=i
